Test results reported in PubChem BioAssay AID1159580 (chemical genetic matrix, 2015).
Several values for one entry are separate records, joined by “and”; a condition that tells them apart may be missing. Equal values may be shown once. The campaign covered roughly 5,500 compounds. About 2,000 (36%) were called active. Not shown: some 18% with an inconclusive outcome. Rule as the data show it: active = normalized growth mostly below about 0.91 (no sharp cut-off); inconclusive = no clear call, values can overlap the other calls; inactive = mostly above about 0.92. The list shows a part of the results.

Assay: chemical genetic growth profiling, strain panel (AID 1159580);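 also: tested at 20 µM; growth read once vehicle control cultures reached saturation at 30 °C; 1 = growth at the plate median or of vehicle wells; lower values mean less growth of the strain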
Settings: S. cerevisiae deletion strains, growth OD

Measured: normalized growth

CCc1nc(N)nc(N)c1-c1ccc(Cl)cc1
active: locus YDR069C, strain doa4, stronger effect = lower value 0.898
inactive: locus YAL013W, strain DEP1, stronger effect = lower value 1.02 | locus YAL021C, strain ccr4, stronger effect = lower value 0.951 | locus YAL026C, strain drs2, stronger effect = lower value 0.967 | locus YAL030W, strain snc1, stronger effect = lower value 0.977 | locus YBL061C, strain skt5, stronger effect = lower value 0.97 | locus YBR009C, strain hhf1, stronger effect = lower value 0.997 | locus YBR021W, strain FUR4, stronger effect = lower value 1.02 | locus YBR023C, strain chs3, stronger effect = lower value 0.999 | locus YBR171W, strain sec66, stronger effect = lower value 0.969 | locus YBR229C, strain ROT2, stronger effect = lower value 1.01 | locus YBR231C, strain swc5, stronger effect = lower value 0.971 | locus YBR279W, strain paf1, stronger effect = lower value 0.994 | locus YCL011C, strain gbp2, stronger effect = lower value 0.978 | locus YCL016C, strain dcc1, stronger effect = lower value 0.997 | locus YCL029C, strain bik1, stronger effect = lower value 0.988 | locus YCL061C, strain MRC1, stronger effect = lower value 0.958 | locus YCL069W, strain vba3, stronger effect = lower value 0.986 | locus YCR088W, strain abp1, stronger effect = lower value 0.977 | locus YDL005C, strain med2, stronger effect = lower value 0.972 | locus YDL035C, strain GPR1, stronger effect = lower value 0.995 | locus YDL040C, strain nat1, stronger effect = lower value 0.973 | locus YDL074C, strain BRE1, stronger effect = lower value 0.987 | locus YDL101C, strain DUN1, stronger effect = lower value 1 | locus YDL134C, strain PPH21, stronger effect = lower value 1.01 | locus YDL185W, strain tfp1, stronger effect = lower value 1 | locus YDL192W, strain arf1, stronger effect = lower value 1 | locus YDR001C, strain nth1, stronger effect = lower value 0.969 | locus YDR101C, strain arx1, stronger effect = lower value 0.987 | locus YDR137W, strain rgp1, stronger effect = lower value 1.02 | locus YDR150W, strain NUM1, stronger effect = lower value 1.01 | locus YDR159W, strain sac3, stronger effect = lower value 0.955 | locus YDR162C, strain NBP2, stronger effect = lower value 1.01 | locus YDR195W, strain ref2 0.979 | locus YDR297W, strain sur2, stronger effect = lower value 0.987 | locus YDR318W, strain mcm21, stronger effect = lower value 0.976 | locus YDR334W, strain swr1, stronger effect = lower value 0.936 | locus YDR335W, strain msn5, stronger effect = lower value 0.973 | locus YDR388W, stronger effect = lower value 0.974 | locus YDR392W, strain spt3, stronger effect = lower value 1.02 | locus YDR502C, strain sam2, stronger effect = lower value 0.996 | locus YEL003W, strain gim4, stronger effect = lower value 0.97 | locus YEL037C, strain rad23, stronger effect = lower value 0.969 | locus YEL061C, strain CIN8 (second series), stronger effect = lower value 0.966 | locus YEL061C, strain CIN8, stronger effect = lower value 1.01 | locus YER015W, strain faa2, stronger effect = lower value 0.985 | locus YER016W, strain bim1, stronger effect = lower value 1.01 | locus YER110C, stronger effect = lower value 0.999 | locus YER111C, strain swi4, stronger effect = lower value 0.983 | locus YER155C, strain BEM2 (second series), stronger effect = lower value 0.933 | locus YER155C, strain BEM2, stronger effect = lower value 1.01 | locus YER167W, strain BCK2, stronger effect = lower value 1.01 | locus YFR010W, strain ubp6, stronger effect = lower value 0.931 | locus YGL078C, strain dbp3, stronger effect = lower value 1 | locus YGL086W, strain mad1, stronger effect = lower value 0.994 | locus YGL167C, strain pmr1, stronger effect = lower value 0.981 | locus YGL173C, strain kem1, stronger effect = lower value 0.982 | locus YGL227W, strain vid30, stronger effect = lower value 0.959 | locus YGL240W, strain doc1, stronger effect = lower value 0.97 | locus YGL248W, strain PDE1, stronger effect = lower value 1.01 | locus YGL253W, strain hxk2, stronger effect = lower value 0.97 | locus YGR078C, strain PAC10, stronger effect = lower value 1 | locus YGR135W, strain pre9, stronger effect = lower value 0.979 | locus YGR229C, strain SMI1, stronger effect = lower value 1.01 | locus YGR252W, strain gcn5, stronger effect = lower value 0.981 | locus YHR013C, strain ard1, stronger effect = lower value 0.886 | locus YHR027C, strain rpn1, stronger effect = lower value 0.976 | locus YHR030C, strain SLT2, stronger effect = lower value 1.01 and 1.05 | locus YHR079C, strain IRE1 (second series), stronger effect = lower value 0.987 | locus YHR079C, strain IRE1, stronger effect = lower value 1.07 | locus YHR094C, strain hxt1, stronger effect = lower value 1 | locus YHR129C, strain ARP1, stronger effect = lower value 1.01 | locus YHR142W, strain chs7, stronger effect = lower value 0.95 | locus YHR200W, strain rpn10, stronger effect = lower value 1 | locus YIL066C, strain RNR3, stronger effect = lower value 1.01 | locus YIL073C, strain SPO22, stronger effect = lower value 1.31 | locus YIL125W, strain kgd1, stronger effect = lower value 1.01 | locus YIR030C, strain dcg1, stronger effect = lower value 1 | locus YJL092W, strain hpr5, stronger effect = lower value 0.956 | locus YJL095W, strain BCK1 (second series), stronger effect = lower value 0.979 | locus YJL095W, strain BCK1, stronger effect = lower value 0.982 and 1.04 | locus YJL115W, strain asf1, stronger effect = lower value 0.961 | locus YJL129C, strain trk1, stronger effect = lower value 0.927 | locus YJL134W, strain LCB3, stronger effect = lower value 1.01 | locus YJL154C, strain vps35, stronger effect = lower value 0.954 | locus YJL164C, strain tpk1, stronger effect = lower value 1 | locus YJL166W, strain qcr8, stronger effect = lower value 0.944 | locus YJL168C, strain set2, stronger effect = lower value 1 | locus YJL187C, strain SWE1 (second series), stronger effect = lower value 0.982 | locus YJR043C, strain POL32, stronger effect = lower value 0.992 | locus YJR066W, strain TOR1, stronger effect = lower value 0.994
